Data taken from PubChem BioAssay.
The source made the active and inactive calls. Unless noted, no rule for the calls is given here.

What was measured:
[1] = tested on: XIP peptide (Xip251-270) binding; experiment: XIP fragment 251-270 binding compounds – biochemical, small-molecule microarray, fluorescence 635/667 nm, 0.1 µg/mL protein, primary screen (AID 1182); details: fluorescent protein binding, 635 nm, higher = more signal, called active from +8 up or from −8 down
XIP peptide (Xip251-270) = experiment: compounds binding XIP fragment 251-270 – biochemical, small-molecule microarray, fluorescence 635/667 nm, 0.5 µg/mL protein, primary screen (AID 1183); details: fluorescence 635 nm, higher = more signal
[2] = blood-stage malaria parasite viability loss – strain 3D7, DAPI fluorescence, 100 nL, primary screen (AID 1184);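 also: parasites grown inside human red blood cells in medium with human serum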; details: P. falciparum 3D7 growth, 3 d, higher = more signal
[3] = target: Homeobox protein Hox-A13 (Mus musculus) (UniProt Q62424); experiment: disruptors of Hoxa13 oligonucleotide interaction – biochemical, fluorescence polarization, labeled oligonucleotide, primary screen (AID 1185); details: Hoxa13:DNA binding, 15 min, higher = more signal, called active from +8 up or from −8 down
[4] = blockers of DNA damage checkpoint Chk1 activation – imaging, HeLa, hydroxyurea, phospho-Chk1 antibody, percent positive cells, primary screen (AID 1186); details: hydroxyurea-induced phospho-Chk1 immunofluorescence imaging, higher = more signal
[5] = blockers of DNA damage checkpoint Chk1 activation – imaging, HeLa, hydroxyurea, phospho-Chk1 nuclear intensity, primary screen (AID 1187); details: hydroxyurea-induced phospho-Chk1 immunofluorescence imaging, higher = more signal

Homeobox protein Hox-A13 (Mus musculus), sequence (Q62424 whole entry, looked up): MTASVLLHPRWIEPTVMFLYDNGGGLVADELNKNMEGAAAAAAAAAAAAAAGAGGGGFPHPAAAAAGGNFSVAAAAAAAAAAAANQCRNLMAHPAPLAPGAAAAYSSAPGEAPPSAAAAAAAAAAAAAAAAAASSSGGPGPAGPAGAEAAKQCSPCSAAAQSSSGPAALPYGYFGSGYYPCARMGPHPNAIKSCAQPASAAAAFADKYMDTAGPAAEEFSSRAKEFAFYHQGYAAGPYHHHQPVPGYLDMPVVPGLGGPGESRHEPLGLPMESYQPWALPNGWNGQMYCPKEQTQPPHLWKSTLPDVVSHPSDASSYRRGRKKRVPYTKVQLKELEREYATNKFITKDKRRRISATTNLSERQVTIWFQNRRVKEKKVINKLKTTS

| Compound | composite z-score [1] | composite z-score (XIP peptide (Xip251-270)) | z-score [2] | z-score [3] | z-score [4] | z-score [5] |
| --- | --- | --- | --- | --- | --- | --- |
| CN(C)CCCNC(=O)[C@@]1(Cc2ccccc2I)c2ccccc2C(=O)N(Cc2ccccc2C(F)(F)F)[C@H]1c1ccc(CO)cc1 | 0.165 (inactive) | 0.514 | -1.83 | -2.47 (inactive) | -0.239 (inactive) | -0.347 (inactive) |
| CC(C)(C)N1CC=CC23O[C@@H]4/C=C\CCCOC(=O)C4[C@H]2C(=O)N(CCO)[C@@H]3C1=O (stereo partly specified) | -0.0146 (inactive) | 0.368 | -1.38 | -4.95 (inactive) | 0.205 (inactive) | 0.299 (inactive) |
| [N-]=[N+]=NCc1ccccc1C[C@@]1(C(=O)N2CCOCC2)N=C(c2ccc(OCCCO)cc2)O[C@@H]1c1ccccc1CN=[N+]=[N-] | 1.16 (inactive) | 0.788 | -2.36 | 0.223 (inactive) | -0.544 (inactive) | -0.629 (inactive) |
| COCCOC(=O)N1C(=O)[C@@]2(c3cc(C#CCC(C(=O)OC)C(=O)OC)ccc31)[C@H](c1ccccc1OCCO)N1[C@H](c3ccccc3)[C@H](c3ccccc3)OC(=O)[C@H]1[C@@H]2C(=O)N1CCc2cc(OC)c(OC)cc2C1 | 0.201 (inactive) | 0.64 | -2.06 | 0.498 (inactive) | -0.122 (inactive) | 0.261 (inactive) |
| CC(C)c1ccc(NN2C(C(O)c3cccc(O)c3)C=CC3C(=O)N(c4ccccc4)C(=O)C32)cc1 (stereo unspecified) | 0.305 (inactive) | 0.668 | -0.0362 | -4.3 (inactive) | 0.999 (inactive) | 0.88 (inactive) |
| CN(C)C(=O)[C@]1(CCC(=O)OC(C)(C)C)N=C(c2ccc(OCCCO)cc2)O[C@@H]1c1ccccc1N=[N+]=[N-] | 0.639 (inactive) | 0.803 | -1.84 | -6.23 (inactive) | 0.201 (inactive) | 0.588 (inactive) |
| CC(C)CNC(=O)[C@@]1(c2ccc([N+](=O)[O-])cc2)CC(=O)N(CC23CC4CC(CC(C4)C2)C3)[C@@H]1c1ccc(CO)cc1I | 0.106 (inactive) | 0.719 | -0.534 | -3.42 (inactive) | -0.264 (inactive) | -0.135 (inactive) |
| COc1ccc(C(O)C2C=CC3C(=O)NC(=O)C3N2Nc2ccccn2)cc1OCc1ccccc1 (stereo unspecified) | 0.816 (inactive) | -0.0026 | -0.235 | -2.68 (inactive) | 0.682 (inactive) | 0.581 (inactive) |
| O=C(CCN1CCOCC1)c1cccc(O)c1 | 1.55 (inactive) | 0.421 | -1.5 | -2.35 (inactive) | -0.111 (inactive) | 0.114 (inactive) |
| CN1C(=O)C2C=CC(C(O)c3ccccn3)N(Nc3ccccc3)C2C1=O (stereo unspecified) | 0.632 (inactive) | 0.325 | 0.0014 | -7.19 (inactive) | -0.827 (inactive) | -1.12 (inactive) |
| O=c1cccc(CCc2ccccc2)o1 | 0.223 (inactive) | 0.903 | 2.16 | -3.17 (inactive) | 0.576 (inactive) | 0.158 (inactive) |
| COCCOC(=O)N1C(=O)[C@@]2(c3cc(C#CC4=CCCCC4)ccc31)[C@H](C(=O)NC[C@H](O)c1ccccc1)[C@H]1C(=O)O[C@H](c3ccccc3)[C@H](c3ccccc3)N1[C@@H]2c1ccc(O)cc1 | 0.304 (inactive) | 0.744 | -1.39 | -0.485 (inactive) | 0.279 (inactive) | 0.475 (inactive) |
| C=CCNC(=O)[C@@H]1[C@H]2C(=O)O[C@H](c3ccccc3)[C@H](c3ccccc3)N2[C@H](c2ccccc2OCCO)[C@@]12C(=O)Nc1ccc(C#CC3=CCCCC3)cc12 | 1.02 (inactive) | 0.691 | -2.17 | 1.71 (inactive) | 0.0372 (inactive) | 0.464 (inactive) |
| CCCN1C(=O)[C@@]2(CCC(=O)OC(C)(C)C)N=C(c3ccc(OCCCO)cc3)O[C@H]2c2ccccc21 | 0.317 (inactive) | 0.563 | -2.31 | -3.53 (inactive) | -0.0458 (inactive) | 0.261 (inactive) |
| CN(C)CCCCCCNC(=O)[C@H]1C[C@H]2C(=O)N[C@@H](CCCCN)C(=O)N2[C@H]1c1ccc(O)cc1 | 5.07 (inactive) | 0.937 | -0.511 | -0.281 (inactive) | -0.111 (inactive) | 0.501 (inactive) |
| CC(=O)NCCCC[C@@H]1NC(=O)[C@H]2C[C@@H](C(=O)NCCCCCC[N+](C)(C)C)[C@@H](c3cccc(OCCO)c3)N2C1=O | 1.87 (inactive) | 0.893 | -1.26 | -4.59 (inactive) | -0.372 (inactive) | -0.255 (inactive) |
